Rows were chosen to be rich in hits. Some 1.2% of all compounds tested hit in one or more screens of this group.
GSH fluor: compound fluoresces at 488/530 nm on GSH beads | GSH beads flow cytometry, compound fluorescence 488/530 nm; active compounds read high | fluorescence (KMESF) at 10 µM | actives 0.25% (n = 190,000); in the data active = fluorescence above about 89;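 note: glutathione beads carrying GST-tagged Bcl family fusion proteins plus one bare bead set; values are compound well signal with DMSO vehicle wells as background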
Avidin bead fluor: avidin bead compound fluorescence profile. Avidin beads, compound fluorescence 488/530 nm, flow cytometry; active compounds read high. fluorescence (KMESF) at 10 µM. actives 0.38% (n = 220,000). AID 1775; in the data active = fluorescence above about 47
RGS4-Gao reg: modulates binding of RGS4 to human Galphao. actives 0.33% (n = 220,000). AID 1415. binding response (% of control), % at 10 µM. Multiplexed bead flow cytometry; actives lie on both sides; in the data active = binding response below about 49% or above about 150%; inactive = in between;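 note: fluorescent Galphao activated with aluminum fluoride binding bead-coupled RGS4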
Target sequence (P09471 whole entry, looked up): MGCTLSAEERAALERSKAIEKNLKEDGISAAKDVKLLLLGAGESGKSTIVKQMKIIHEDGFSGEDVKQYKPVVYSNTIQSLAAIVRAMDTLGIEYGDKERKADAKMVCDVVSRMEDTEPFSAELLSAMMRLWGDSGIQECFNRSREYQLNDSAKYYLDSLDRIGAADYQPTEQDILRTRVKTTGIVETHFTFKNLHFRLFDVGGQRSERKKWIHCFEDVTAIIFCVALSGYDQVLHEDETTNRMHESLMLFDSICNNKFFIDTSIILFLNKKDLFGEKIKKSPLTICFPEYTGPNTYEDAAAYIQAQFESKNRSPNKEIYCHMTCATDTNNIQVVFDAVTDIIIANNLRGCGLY
RGS8-Gao: regulators of human RGS8-Galphao interaction | P09471 | multiplexed bead flow cytometry, RGS8-Galphao binding; actives lie on both sides | response (percent of control binding), % at 10 µM | actives 0.34% (n = 220,000) | AID 1423; in the data active = response below about 60% or above about 140%; inactive = in between;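 note: Galphao activated as the GDP aluminium fluoride complex binding bead-coupled RGS8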
RGS16-Gao: regulators of human RGS16-Galphao interaction; O15492+P09471; bead-based flow cytometry RGS16-Galphao binding, fluorescence; actives lie on both sides; binding response (% of control), % at 10 µM; actives 0.38% (n = 220,000);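 note: Galphao activated by GDP with aluminum fluoride before binding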
Target sequence (O15492 whole entry, looked up): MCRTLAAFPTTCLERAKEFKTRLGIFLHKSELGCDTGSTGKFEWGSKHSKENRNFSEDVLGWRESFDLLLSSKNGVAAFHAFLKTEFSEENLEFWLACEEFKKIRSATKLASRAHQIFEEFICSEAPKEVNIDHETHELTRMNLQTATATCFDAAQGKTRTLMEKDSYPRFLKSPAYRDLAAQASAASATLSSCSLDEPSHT
Target sequence (P09471 whole entry, looked up): as the sequence (P09471 whole entry, looked up) above
RGS7-Gao: regulators of human RGS7-Galphao interaction. Multiplexed bead flow cytometry, RGS7-Galphao binding; actives lie on both sides. binding response (% of control), % at 10 µM. actives 0.35% (n = 220,000). AID 1439; in the data active = binding response below about 49% or above about 150%; inconclusive = no clear call, values can overlap the other calls; inactive = in between;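 note: fluorescent Galphao held in activated GDP-AlF4 state binding bead-coupled RGS7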
RGS-Gao: regulators of human RGS4-Galphao interaction; shares compounds with RGS16-Gao; multiplexed bead flow cytometry, RGS–Galpha-o binding; RGS4–Galpha-o binding response, % at 10 µM; actives 99% (n = 1,600); AID 1504;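 note: fluorescently labeled Galpha-o bound to GDP with aluminium fluoride binding biotinylated RGS beads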
Biotin-avidin: counter-screen: compounds disrupting biotin binding to avidin beads | 1,700 tested, under 10 active | shares compounds with RGS16-Gao | inhibition, % at 10 µM | streptavidin beads, fluorescein-biotin binding, flow cytometry | AID 1783;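 active = inhibition above 50%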;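 note: median green fluorescence of gated singlet beads compared with DMSO control wells; 0% = DMSO wells and 100% = complete loss of bead fluorescence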
RGS8-Gao single: confirmation of regulators of human RGS8-Galphao interaction | shares compounds with RGS16-Gao | bead-based flow cytometry RGS8-Galphao binding, fluorescence; actives lie on both sides | binding response (% of control), % at 10 µM | actives 3% (n = 1,700); in the data active = binding response below about 72% or above about 130%; inactive = in between;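 note: Galphao activated as GDP AlF4 complex before binding bead RGS8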
RGS7-Gao confirm: RGS7-Galphao interaction regulation, single point confirmation | shares compounds with RGS16-Gao | bead-based flow cytometry RGS7-Galphao binding; actives lie on both sides | response (percent of control binding), % at 10 µM | actives 7.8% (n = 1,700) | AID 1837; in the data active = response below about 75% or above about 130%; inactive = in between;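 note: fluorescent Galphao activated with GDP and aluminum fluoride binding bead-coupled RGS7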
RGS16-Gao conf: RGS16-Galphao interaction regulation, single point confirmation; shares compounds with RGS16-Gao; bead-based flow cytometry, RGS16-Galphao binding; actives lie on both sides; response (% of control binding), % at 10 µM; actives 4% (n = 1,700); AID 1838; in the data active = response below about 74% or above about 130%; inactive = in between;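 note: Galphao activated as the GDP aluminium fluoride complex binding bead-coupled RGS16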
RGS4-Gao single: confirmation of regulators of human RGS4-Galphao interaction; RGS4-Galphao binding, multiplexed bead flow cytometry; actives lie on both sides; binding response (% of control), % at 10 µM; shares compounds with RGS16-Gao; actives 4% (n = 1,700); in the data active = binding response below about 74% or above about 130%; inactive = in between
RGS19-Gao conf: RGS19-Galphao interaction regulation, single point confirmation | actives 5% (n = 1,700) | AID 1841 | shares compounds with RGS16-Gao | response (percent of control binding), % at 10 µM | bead-based flow cytometry RGS19-Galphao binding; actives lie on both sides; in the data active = response below about 50% or above about 160%; inactive = in between;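 note: 100% = no compound control and 0% = blank background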
* hit, by the source's call; ? = inconclusive; / = no result given; [ ] = remark or other dose. Unless noted, the rule behind the calls is not given here.

SMILES | GSH fluor | Avidin bead fluor | RGS4-Gao reg | RGS8-Gao | RGS16-Gao | RGS7-Gao | RGS-Gao | Biotin-avidin | RGS8-Gao single | RGS7-Gao confirm | RGS16-Gao conf | RGS4-Gao single | RGS19-Gao conf
CCC(CC)=N/N=C/c1c(O)n(CC)c2cc(C3=NNC(=O)CC3)ccc12 | 16 | 12 | 80 | 67 | 24* | 77 | 80* | 1 | 105 | 100 | 110 | 100 | 110
O=Cc1ccc(O)c(O)c1 | 19 | 7 | 84 | 88 | 83 | 82 | / | / | / | / | / | / | /
CC(C)C(C(=O)Nc1ccc2c(c1)OCCOCCOCCOCCO2)N1C(=O)c2ccccc2C1=O (stereo unspecified) | 12 | 10 | 102 | 100 | 102 | 101 | / | / | / | / | / | / | /
CCN(C(=O)CSc1cc(C)c2ccccc2n1)C1CCS(=O)(=O)C1 (stereo unspecified) | 14 | 0 | 14* | 13* | 8.0* | 12* | / | 0 | 98 | 93 | 96 | 95 | 76
CCCCS(=O)(=O)C1CCS(=O)(=O)C1 (stereo unspecified) | 10 | 20 | 94 | 100 | 97 | 96 | / | / | / | / | / | / | /
CCCc1nc2c(o1)CC(CC(C)SCC)CC2=O (stereo unspecified) | 44 | -4 | -7.5* | 7.4* | -7.1* | -1.3* | / | 1 | 99 | 99 | 97 | 97 | 107
CC1=CCC2C(=O)N(c3ccc(C(=O)N4CCCCCC4)cc3)C(=O)C2C1 (stereo unspecified) | 62 | 5 | 104 | 96 | 72 | 105 | / | / | / | / | / | / | /
Cc1ccc(NC(=O)COC(=O)C2(c3ccc(Cl)cc3)CCCC2)cc1 | 12 | 7 | 99 | 98 | 89 | 101 | / | / | / | / | / | / | /
CCOC(=O)Nc1ccc(C)cc1NC(=O)OCC | 13 | 46 | 99 | 102 | 102 | 105 | / | / | / | / | / | / | /
COc1cccc(/C=N/NC(=O)c2ccccc2)c1OS(=O)(=O)c1ccccc1 | 7 | 9 | 91 | 75 | 25* | 89 | 91* | -1 | 101 | 100 | 97 | 100 | 100
COc1cccc(Cn2c(Oc3ccccc3)nc3c2c(=O)n(C)c(=O)n3C)c1 | 43 | 1 | 83 | 86 | -247* | 90 | 83* | / | / | / | / | / | /
CCN1CCN(C(=O)C2CCC(CNS(=O)(=O)c3ccccc3)CC2)CC1 (stereo unspecified) | 36 | / | / | / | / | / | / | 4 | 102 | 105 | 108 | 108 | 103
Nc1cccc(S(=O)(=O)NC2=NCCC2)c1 | 66 | 10 | 119 | 149*[activator] | 393 | 114 | 119* | / | / | / | / | / | /
Cc1cc(NC(=O)c2ccc(C)s2)n(-c2nc3ccccc3[nH]2)n1 | 6 | -2 | 14* | 12* | 0.3* | 13* | / | 0 | 95 | 87 | 90 | 92 | 92
O=C(CN1CCN(c2ncccn2)CC1)N1CCCC1 | 14 | 12 | 103 | 104 | 107 | 101 | / | / | / | / | / | / | /
O=C(NC1(C(F)(F)F)NC(=O)N(Cc2cccnc2)C1=O)c1ccccc1 (stereo unspecified) | 28 | 2 | 46* | 52* | 39 | 42* | / | 0 | 99 | 104 | 103 | 102 | 97
Cn1c(=O)n(C)c2cc(S(=O)(=O)NCc3ccco3)ccc21 | 23 | 176* | 117 | 101 | 114 | 204*[activator] | 117* | 2 | 104 | 102 | 103 | 102 | 110
CC(C)=NNc1nc(-c2ccccc2)c(C)s1 | 25 | 8 | 97 | 94 | 94 | 97 | / | / | / | / | / | / | /
CC1CCC2(CC1)NC(=S)N(c1ccccc1)N2 (stereo unspecified) | 10 | 125* | 140 | 102 | 105 | 171*[activator] | 140* | 0 | 94 | 94 | 92 | 95 | 98
Cc1ccc(S(=O)(=O)Nc2ccc(N3CCOCC3)cc2)cc1 | 37 | 9 | 86 | 88 | -64* | 93 | 86* | 0 | 101 | 102 | 100 | 105 | 102
CC1=C(C(N)=O)C(c2cccs2)n2nc(-c3cccc(Cl)c3)nc2N1 (stereo unspecified) | 25 | 27 | 99 | 101 | 106 | 101 | / | / | / | / | / | / | /
COc1ccc(NC(=S)N2CCNC(=O)C2CC(=O)Nc2cccc(Cl)c2C)cc1 (stereo unspecified) | 9 | 8 | 95 | 79 | 9.7* | 94 | 95* | 0 | 95 | 95 | 94 | 96 | 92
COc1ccc(NC(=S)Nc2ccc(OCc3ccccc3)cc2)c(OC)c1 | 18 | 11 | 140 | 117 | 37 | 165*[activator] | 140* | 1 | 103 | 103 | 102 | 101 | 105
Cc1nn(-c2ccccc2)c(OC(=O)c2cccs2)c1S(=O)(=O)c1ccc([N+](=O)[O-])cc1 | 24 | 25 | 93 | 94 | 77 | 95 | / | / | / | / | / | / | /
CCn1c(O)c(/C=N/N=C/c2ccccc2)c2ccc(C3=NNC(=O)CC3)cc21 | 37 | / | / | / | / | / | / | 2 | 100 | 111 | 103 | 105 | 100
SMILES | GSH fluor | Avidin bead fluor | RGS4-Gao reg | RGS8-Gao | RGS16-Gao | RGS7-Gao | RGS-Gao | Biotin-avidin | RGS8-Gao single | RGS7-Gao confirm | RGS16-Gao conf | RGS4-Gao single | RGS19-Gao conf
O=C(CCC(=O)Nc1ccc(Cl)cc1Cl)NNC(=O)[C@@H]1CCCC[C@@H]1C(=O)O | 11 | 5 | 108 | 128 | 185*[activator] | 107 | 108* | 1 | 101 | 105 | 103 | 103 | 101
O=C(Cn1c2[n+](c3ccc(C(F)(F)F)cc31)CCCCC2)Nc1ccccc1 | 9 | 9 | 105 | 101 | 106 | 104 | / | / | / | / | / | / | /
Cc1cc(=O)oc2cc(Oc3ncccc3[N+](=O)[O-])ccc12 | 11 | 10 | 94 | 98 | 98 | 88 | / | / | / | / | / | / | /
C/C(=N\NC(=O)Cc1cccn1C)c1cccc2ccccc12 | 16 | 5 | 91 | 77 | 76 | 76 | / | / | / | / | / | / | /
Cc1cc(NC(=O)CSc2nc(-c3ccccc3)cs2)no1 | 40 | / | / | / | / | / | / | -1 | 98 | 100 | 97 | 99 | 118
O=C1CC(c2ccccc2)=Nc2ccccc2N1 | 37 | 13 | 103 | 101 | 97 | 100 | / | / | / | / | / | / | /

Assay outcomes from PubChem BioAssay.
